From PubChem BioAssay (NCI)
Several values for one entry are separate records, joined by “and”; a condition that tells them apart may be missing. Equal values may be shown once. This is part of a sample that, as a whole, favours compounds with a hit. Of some 79,000 tested, about 15% had one in any assay. Activity calls are given as the source filed them. Cut-off read from the data, not from the text of the source: active = growth inhibition above about 70%; inactive = the rest.

Legend:
[1] = NCI Yeast Anticancer Drug Screen. Data for the rad50EPP+ strain (AID 151);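 note: 0% = growth of vehicle-treated control cultures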; settings: S. cerevisiae rad50 mutant strain, active compounds read high
Outline: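 Yeast strain carrying rad50 alteration (rad50EPP+) exposed to compounds; growth inhibition measured relative to vehicle-treated controls.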

[2] = NCI Yeast Anticancer Drug Screen. Data for the mgt1 strain (AID 153); settings: S. cerevisiae mgt1 mutant growth inhibition, active compounds read high
Outline: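 Yeast mgt1 strain (DNA repair/cell-cycle alteration panel) exposed to compounds; growth inhibition measured relative to vehicle-treated controls.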

[3] = NCI Yeast Anticancer Drug Screen. Data for the rad50 strain (AID 155);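 note: 0% = growth of vehicle-only cultures of the same strain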; settings: S. cerevisiae rad50 strain growth inhibition, active compounds read high
Outline: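 Yeast carrying a defined DNA repair defect were exposed to test compounds, and growth was compared with vehicle-treated controls to give percent inhibition.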

[4] = NCI Yeast Anticancer Drug Screen. Data for the mec2-1 strain (AID 157); settings: S. cerevisiae mec2-1 strain, active compounds read high
Outline: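 mec2-1 yeast strain, carrying an alteration in DNA damage repair or cell cycle control, was exposed to compounds; growth inhibition was measured relative to vehicle-treated controls.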

[5] = NCI Yeast Anticancer Drug Screen. Data for the rad14 strain (AID 159);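 note: 0% = growth of vehicle-treated control cultures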; settings: S. cerevisiae rad14 strain growth inhibition, active compounds read high
Outline: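 Yeast cells carrying a defined DNA-repair defect were exposed to compounds, and growth inhibition was calculated relative to vehicle-treated control cultures.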

[6] = NCI Yeast Anticancer Drug Screen. Data for the sgs1 mgt1 strain (AID 161);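 note: 0% = growth of cultures given vehicle only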; settings: S. cerevisiae sgs1 mgt1 strain, active compounds read high
Outline: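 Compounds are added to genetically altered yeast, and growth is compared with cultures given vehicle alone to give percent inhibition.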

[7] = NCI Yeast Anticancer Drug Screen. Data for the CLN2oe strain (AID 163);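 note: 0% = growth of vehicle-only control cultures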; settings: S. cerevisiae CLN2oe strain, active compounds read high
Outline: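 Yeast cells carrying a defined cell-cycle control alteration were exposed to test compounds. Growth inhibition was scored against vehicle-treated control cultures.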

[8] = NCI Yeast Anticancer Drug Screen. Data for the cln2 rad14 strain (AID 165);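 note: 0% = growth equal to vehicle treated cultures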; settings: S. cerevisiae cln2 rad14 strain, active compounds read high
Outline: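 Yeast carrying cln2 and rad14 alterations (cell cycle control and DNA damage repair) were exposed to compounds. Growth inhibition was measured against vehicle-treated controls.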

[9] = NCI Yeast Anticancer Drug Screen. Data for the bub3 strain (AID 167); settings: S. cerevisiae bub3 mutant strain, active compounds read high
Outline: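 Compounds were applied to a genetically altered yeast strain carrying a cell-cycle control defect. Growth inhibition was scored against vehicle-treated controls.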

[10] = NCI Yeast Anticancer Drug Screen. Data for the wt2 strain (AID 169);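 note: 0% = growth of vehicle-treated yeast cultures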; settings: S. cerevisiae wt2 strain growth inhibition, active compounds read high
Outline: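 Yeast cells were exposed to test compounds, and growth inhibition was measured relative to vehicle-treated controls.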

[11] = NCI Yeast Anticancer Drug Screen. Data for the mlh1 strain (AID 171);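 note: 0% = growth of vehicle-treated control cultures of the same strain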; settings: S. cerevisiae mlh1 strain growth inhibition, active compounds read high
Outline: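 Yeast carrying a defined genetic alteration in DNA damage repair or cell cycle control were exposed to test compounds. Growth inhibition was measured relative to vehicle-treated controls.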

[12] = NCI Yeast Anticancer Drug Screen. Data for the sgs1 strain (AID 173);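 note: 0% = growth of vehicle-only control cultures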; settings: S. cerevisiae sgs1 mutant, active compounds read high
Outline: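 Yeast mutant strains carrying defined defects in DNA damage repair or cell cycle control were exposed to test compounds. Growth inhibition was scored against vehicle-treated controls.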

[13] = NCI Yeast Anticancer Drug Screen. Data for the mlh1 rad18 strain (AID 175); settings: S. cerevisiae mlh1 rad18 strain growth inhibition, active compounds read high
Outline: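 Growth inhibition of the yeast strain was measured after compound exposure and expressed relative to vehicle-treated controls. The strain carries defined defects in DNA damage repair.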

[14] = NCI Yeast Anticancer Drug Screen. Data for the rad18 strain (AID 177); settings: S. cerevisiae rad18 mutant growth inhibition, active compounds read high
Outline: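 Yeast carrying a defined DNA damage repair alteration were exposed to compounds. Growth inhibition was expressed relative to vehicle-treated controls.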

[15] = NCI Yeast Anticancer Drug Screen. Data for the wt1 strain (AID 149);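 note: 0% = growth of vehicle-treated wt1 cultures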; settings: S. cerevisiae wt1 strain (SPY 50644) growth inhibition, active compounds read high
Outline: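 Yeast wt1 strain exposed to compounds; growth inhibition measured relative to vehicle-treated controls.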

[16] = NCI Yeast Anticancer Drug Screen. Data for the rad52 strain (AID 147);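 note: 0% = growth of vehicle-treated control cultures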; settings: S. cerevisiae rad52 mutant growth inhibition, active compounds read high
Outline: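 Yeast strain carrying a DNA damage repair alteration was exposed to test compounds. Growth inhibition was measured relative to vehicle-treated controls.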

[17] = at 5.0 µM (retest, dose inferred, filed as 0.5)
[18] = at 50.0 µM (retest, dose inferred, filed as 5.0)

Measured: growth inhibition

O=NN(CCCl)C(=O)NCCCl
inactive: [1]; at 1.2 µM -3% | [1]; at 3.7 µM -1% | [1]; at 11.0 µM 5% | [1]; at 33.0 µM 30% | [2]; at 1.2 µM -3% | [2]; at 3.7 µM -2% | [2]; at 11.0 µM 0% | [2]; at 33.0 µM 2% | [2]; at 100.0 µM 3% | [3]; at 1.2 µM 0% | [3]; at 3.7 µM 0% | [3]; at 11.0 µM 6% | [3]; at 33.0 µM 15% | [3]; at 50.0 µM 35.6% | [3]; at 100.0 µM 53% | [4]; at 1.2 µM -2% | [4]; at 3.7 µM 0% | [4]; at 11.0 µM 1% | [4]; at 33.0 µM 4% | [4]; at 50.0 µM -4.3% | [4]; at 100.0 µM 15% | [5]; at 1.2 µM -2% | [5]; at 3.7 µM 1% | [5]; at 11.0 µM 3% | [5]; at 33.0 µM 3% | [5]; at 100.0 µM 11% | [6]; at 50.0 µM 6.75% | [7]; at 1.2 µM -10% | [7]; at 3.7 µM -5% | [7]; at 11.0 µM -6% | [7]; at 33.0 µM -5% | [7]; at 100.0 µM 0% | [8]; at 50.0 µM 2.3% | [9]; at 1.2 µM 2% | [9]; at 3.7 µM -2% | [9]; at 11.0 µM 0% | [9]; at 33.0 µM -6% | [9]; at 50.0 µM -10.8% | [9]; at 100.0 µM 3% | [10]; at 1.2 µM -3% | [10]; at 3.7 µM -3% | [10]; at 11.0 µM -3% | [10]; at 33.0 µM 0% | [10]; at 100.0 µM 3% | [11]; at 1.2 µM -1% | [11]; at 3.7 µM -2% | [11]; at 11.0 µM -2% | [11]; at 33.0 µM 1% | [11]; at 100.0 µM 8% | [12]; at 1.2 µM -2% | [12]; at 3.7 µM -1% | [12]; at 11.0 µM 1% | [12]; at 33.0 µM 10% | [12]; at 100.0 µM 33% | [13]; at 50.0 µM 43% | [14]; at 1.2 µM 4% | [14]; at 3.7 µM 13% | [14]; at 11.0 µM 45%
active: [1]; at 100.0 µM 76% | [14]; at 33.0 µM 85% | [14]; at 100.0 µM 94%

COc1ccc(/C(C#N)=C/c2ccc(OC)c(OC)c2)cc1
inactive: [15]; at 1.2 µM -37% | [15]; at 3.7 µM -21% | [15]; at 11.0 µM -22% | [15]; at 33.0 µM -23% | [15]; at 100.0 µM 0% | [1]; at 1.2 µM -17% | [1]; at 3.7 µM 0% | [1]; at 11.0 µM 8% | [1]; at 33.0 µM 60% | [1]; at 100.0 µM 54% | [3]; at 1.2 µM 2% | [3]; at 3.7 µM -4% | [3]; [17] 46% | [3]; at 11.0 µM -12% | [3]; at 33.0 µM 6% | [3]; at 50.0 µM 15.1% and 51.5% | [3]; at 100.0 µM 14% | [4]; at 1.2 µM -11% | [4]; at 3.7 µM -7% | [4]; [17] 56% | [4]; at 11.0 µM -21% | [4]; at 33.0 µM -10% | [4]; at 50.0 µM 43.8% and 38% | [4]; at 100.0 µM 18% | [5]; at 1.2 µM -17% | [5]; at 3.7 µM -29% | [5]; at 11.0 µM -27% | [5]; at 33.0 µM -13% | [5]; at 100.0 µM 32% | [6]; [17] -15% | [6]; [18] 57% | [6]; at 50.0 µM 46.8% | [7]; at 1.2 µM 13% | [7]; at 3.7 µM 9% | [7]; at 11.0 µM -2% | [7]; at 33.0 µM 0% | [7]; at 100.0 µM -5% | [8]; [17] 55% | [8]; [18] 60% | [8]; at 50.0 µM 7.8% | [9]; at 1.2 µM -5% | [9]; at 3.7 µM -3% | [9]; [17] 10% | [9]; at 11.0 µM 2% | [9]; at 33.0 µM 9% | [9]; at 50.0 µM 50.2% | [9]; at 100.0 µM 51% | [10]; at 1.2 µM -49% | [10]; at 3.7 µM -35% | [10]; at 11.0 µM -21% | [10]; at 33.0 µM -5% | [10]; at 100.0 µM 21% | [11]; at 1.2 µM -8% | [11]; at 3.7 µM 2% | [11]; at 11.0 µM 10% | [11]; at 33.0 µM 28% | [11]; at 100.0 µM 40% | [12]; at 1.2 µM -8% | [12]; at 3.7 µM -13% | [12]; at 11.0 µM -20% | [12]; at 33.0 µM 2% | [12]; at 100.0 µM 16% | [13]; [17] 30% | [13]; at 50.0 µM 26.1% and 58.4% | [14]; at 1.2 µM -13% | [14]; at 3.7 µM -17% | [14]; at 11.0 µM -13% | [14]; at 33.0 µM 0% | [14]; at 100.0 µM 13%
active: [3]; [18] 83% | [4]; [18] 92% | [9]; [18] 75% | [13]; [18] 81%

S=C1SCN(CCc2ccccc2)CN1CCc1ccccc1
active: [4]; at 50.0 µM 71.8% | [6]; at 50.0 µM 76.2% | [9]; [18] 72% | [9]; at 50.0 µM 79.1%
inactive: [16]; at 1.2 µM 12% | [16]; at 3.7 µM 21% | [16]; at 11.0 µM 46% | [16]; at 33.0 µM 63% | [16]; at 100.0 µM 46% | [3]; at 1.2 µM -12% | [3]; at 3.7 µM 5% | [3]; [17] 7% | [3]; at 11.0 µM 50% | [3]; at 33.0 µM 64% | [3]; [18] 38% | [3]; at 50.0 µM 55% | [3]; at 100.0 µM 52% | [4]; at 1.2 µM -3% | [4]; at 3.7 µM 1% | [4]; [17] 24% | [4]; at 11.0 µM 52% | [4]; at 33.0 µM 54% | [4]; [18] 55% | [4]; at 100.0 µM 38% | [5]; at 1.2 µM -20% | [5]; at 3.7 µM -4% | [5]; at 11.0 µM 2% | [5]; at 33.0 µM 34% | [5]; at 100.0 µM 16% | [6]; [17] 9% | [6]; [18] 48% | [7]; at 1.2 µM 3% | [7]; at 3.7 µM 10% | [7]; at 11.0 µM 25% | [7]; at 33.0 µM 45% | [7]; at 100.0 µM 17% | [8]; [17] 12% | [8]; [18] 12% | [8]; at 50.0 µM 22.1% | [9]; at 1.2 µM -2% | [9]; at 3.7 µM 3% | [9]; [17] -4% | [9]; at 11.0 µM 23% | [9]; at 33.0 µM 53% | [9]; at 100.0 µM 42% | [10]; at 1.2 µM 6% | [10]; at 3.7 µM 3% | [10]; at 11.0 µM 53% | [10]; at 33.0 µM 63% | [10]; at 100.0 µM 47% | [11]; at 1.2 µM -3% | [11]; at 3.7 µM -10% | [11]; at 11.0 µM 20% | [11]; at 33.0 µM 40% | [11]; at 100.0 µM 19% | [12]; at 1.2 µM -5% | [12]; at 3.7 µM 16% | [12]; at 11.0 µM 31% | [12]; at 33.0 µM 59% | [12]; at 100.0 µM 48%
